# The supplement of paper PMC8728848
# Shown is part of a subset that was picked to be rich in the strongest signals.
# B1: CGL (Crenomytilus grayanus), H2FH31 (protein)
# chain: MTTFLIKHKASGKFLHPYGGSSNPANNTKLVLHSDIHERMYFQFDVVDERWGYIKHVASGKIVHPYGGQANPPNETNMVLHQDRHDRALFAMDFFNDNIMHKGGKYIHPKGGSPNPPNNTETVIHGDKHAAMEFIFVSPKNKDKRVLVYA
# Assays:
# Assay in all cases: glycan array binding signal (z-score within array); higher = stronger binding
# Settings in all cases: glycan notation: IUPAC condensed, linker removed
# [1] = biological target: Fuc(a1-2)Gal(b1-3)GlcNAc(b1-2)Man(a1-3)[Fuc(a1-2)Gal(b1-3)GlcNAc(b1-2)Man(a1-6)]Man(b1-4)GlcNAc(b1-4)GlcNAc
# Outline: (§1)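 The Consortium for Functional Glycomics database supplied 3228 glycan arrays, of which those lacking an available protein sequence were dropped. The binding signal, a within-array Z-score, was averaged across arrays of the same protein sequence and across linkers. Negative scores can be read as non-binding.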
# [2] = biological target: Fuc(a1-2)Gal(b1-3)GlcNAc(b1-3)[Gal(b1-4)GlcNAc(b1-6)]Gal(b1-4)Glc
# Outline: as §1
# [3] = biological target: Fuc(a1-2)Gal(b1-3)[Fuc(a1-4)]GlcNAc
# Outline: as §1
# [4] = biological target: Fuc(a1-2)Gal(b1-4)GlcNAc(b1-3)Gal(b1-4)GlcNAc(b1-2)Man(a1-3)[Fuc(a1-2)Gal(b1-4)GlcNAc(b1-3)Gal(b1-4)GlcNAc(b1-2)Man(a1-6)]Man(b1-4)GlcNAc(b1-4)GlcNAc
# Outline: as §1
# [5] = biological target: Fuc(a1-2)Gal(b1-4)GlcNAc(b1-3)[Fuc(a1-2)Gal(b1-4)GlcNAc(b1-6)]GalNAc
# Outline: as §1
# [6] = biological target: Fuc(a1-2)[Gal(a1-3)]Gal(b1-4)GlcNAc
# Outline: as §1
# [7] = biological target: Fuc(a1-2)[Gal(a1-4)]Gal(b1-4)GlcNAc
# Outline: as §1
# [8] = biological target: Fuc(a1-2)[GalNAc(a1-3)]Gal
# Outline: as §1
# [9] = biological target: Fuc(a1-2)[GalNAc(a1-3)]Gal(b1-4)GlcNAc(b1-2)Man(a1-3)[Fuc(a1-2)[GalNAc(a1-3)]Gal(b1-4)GlcNAc(b1-2)Man(a1-6)]Man(b1-4)GlcNAc(b1-4)[Fuc(a1-6)]GlcNAc
# Outline: as §1
# [10] = biological target: Fuc(a1-2)[GalNAc(a1-3)]Gal(b1-4)GlcNAc(b1-6)GalNAc
# Outline: as §1
# [11] = biological target: Fuc(a1-2)[GalNAc(a1-3)]Gal(b1-4)[Fuc(a1-3)]GlcNAc(b1-3)GalNAc
# Outline: as §1
# [12] = biological target: Fuc(a1-3)[Gal(b1-4)]GlcNAc6S
# Outline: as §1
# [13] = biological target: Gal(a1-3)Gal(b1-4)GlcNAc(b1-2)Man
# Outline: as §1
# [14] = biological target: Gal(a1-3)Gal(b1-4)GlcNAc(b1-2)Man(a1-3)[Gal(a1-3)Gal(b1-4)GlcNAc(b1-2)Man(a1-6)]Man(b1-4)GlcNAc(b1-4)GlcNAc
# Outline: as §1
# [15] = biological target: Gal(a1-3)Gal(b1-4)GlcNAc(b1-3)GalNAc
# Outline: as §1
# [16] = biological target: Gal(a1-3)[Gal(a1-4)]Gal(b1-4)GlcNAc
# Outline: as §1
# [17] = biological target: Gal(a1-4)Gal(b1-3)GlcNAc(b1-2)Man(a1-3)[Gal(a1-4)Gal(b1-3)GlcNAc(b1-2)Man(a1-6)]Man(b1-4)GlcNAc(b1-4)GlcNAc
# Outline: as §1
# Gal(a1-4)Gal(b1-4)GlcNAc = biological target: Gal(a1-4)Gal(b1-4)GlcNAc
# Outline: as §1
# [18] = biological target: Gal(a1-4)Gal(b1-4)GlcNAc(b1-2)Man(a1-3)[Gal(a1-4)Gal(b1-4)GlcNAc(b1-2)Man(a1-6)]Man(b1-4)GlcNAc(b1-4)GlcNAc
# Outline: as §1
# [19] = biological target: Gal(a1-4)Gal(b1-4)GlcNAc(b1-3)Gal(b1-4)Glc
# Outline: as §1
# Gal(b1-3)Gal(b1-4)GlcNAc = biological target: Gal(b1-3)Gal(b1-4)GlcNAc
# Outline: as §1
# [20] = biological target: Gal(b1-3)GalNAc(a1-3)[Fuc(a1-2)]Gal(b1-4)Glc
# Outline: as §1
# [21] = biological target: Gal(b1-3)GalNAc(a1-3)[Fuc(a1-2)]Gal(b1-4)GlcNAc
# Outline: as §1
# [22] = biological target: Gal(b1-3)GlcNAc(a1-3)Gal(b1-4)GlcNAc
# Outline: as §1
# [23] = biological target: Gal(b1-3)GlcNAc(a1-6)Gal(b1-4)GlcNAc
# Outline: as §1
# [24] = biological target: Gal(b1-3)GlcNAc(b1-2)[Gal(b1-3)GlcNAc(b1-6)]Man(a1-6)[Gal(b1-3)GlcNAc(b1-2)Man(a1-3)]Man(b1-4)GlcNAc(b1-4)GlcNAc
# Outline: as §1
# [25] = biological target: Gal(b1-3)GlcNAc(b1-6)Gal(b1-4)GlcNAc
# Outline: as §1
# [26] = biological target: Gal(b1-3)[Neu5Ac(a2-6)]GalNAc
# Outline: as §1
# Gal(b1-4)GlcNAc(b1-2)Man = biological target: Gal(b1-4)GlcNAc(b1-2)Man
# Outline: as §1
# [27] = biological target: Gal(b1-4)GlcNAc(b1-2)[Gal(b1-4)GlcNAc(b1-4)]Man(a1-3)[Gal(b1-4)GlcNAc(b1-2)[Gal(b1-4)GlcNAc(b1-6)]Man(a1-6)]Man(b1-4)GlcNAc(b1-4)GlcNAc
# Outline: as §1
# [28] = biological target: Gal(b1-4)GlcNAc(b1-3)Gal(b1-4)GlcNAc(b1-3)Gal(b1-4)GlcNAc(b1-2)[Gal(b1-4)GlcNAc(b1-3)Gal(b1-4)GlcNAc(b1-3)Gal(b1-4)GlcNAc(b1-6)]Man(a1-6)[Gal(b1-4)GlcNAc(b1-3)Gal(b1-4)GlcNAc(b1-3)Gal(b1-4)GlcNAc(b1-2)Man(a1-3)]Man(b1-4)GlcNAc(b1-4)[Fuc(a1-6)]GlcNAc
# Outline: as §1
# [29] = biological target: Gal(b1-4)GlcNAc(b1-3)Gal(b1-4)GlcNAc(b1-3)Gal(b1-4)GlcNAc(b1-3)Gal(b1-4)GlcNAc(b1-3)Gal(b1-4)GlcNAc(b1-2)Man(a1-3)[Gal(b1-4)GlcNAc(b1-3)Gal(b1-4)GlcNAc(b1-3)Gal(b1-4)GlcNAc(b1-3)Gal(b1-4)GlcNAc(b1-3)Gal(b1-4)GlcNAc(b1-2)Man(a1-6)]Man(b1-4)GlcNAc(b1-4)GlcNAc
# Outline: as §1
# [30] = biological target: Gal(b1-4)GlcNAc(b1-3)Gal(b1-4)GlcNAc(b1-3)Gal(b1-4)GlcNAc(b1-3)Gal(b1-4)GlcNAc(b1-3)Gal(b1-4)GlcNAc(b1-2)[Gal(b1-4)GlcNAc(b1-3)Gal(b1-4)GlcNAc(b1-3)Gal(b1-4)GlcNAc(b1-3)Gal(b1-4)GlcNAc(b1-3)Gal(b1-4)GlcNAc(b1-6)]Man(a1-6)[Gal(b1-4)GlcNAc(b1-3)Gal(b1-4)GlcNAc(b1-3)Gal(b1-4)GlcNAc(b1-3)Gal(b1-4)GlcNAc(b1-3)Gal(b1-4)GlcNAc(b1-2)Man(a1-3)]Man(b1-4)GlcNAc(b1-4)[Fuc(a1-6)]GlcNAc
# Outline: as §1
# Gal6S(b1-4)Glc = biological target: Gal6S(b1-4)Glc
# Outline: as §1
# [31] = biological target: GalNAc(b1-3)Gal(a1-4)Gal(b1-4)GlcNAc(b1-3)Gal(b1-4)Glc
# Outline: as §1
# GalNAc6S(b1-4)GlcNAc = biological target: GalNAc6S(b1-4)GlcNAc
# Outline: as §1
# [32] = biological target: GlcA3S(b1-3)Gal(b1-4)GlcNAc(b1-3)Gal(b1-4)Glc
# Outline: as §1
# [33] = biological target: GlcNAc(a1-6)Gal(b1-4)GlcNAc
# Outline: as §1
# [34] = biological target: GlcNAc(b1-2)[GlcNAc(b1-4)]Man(a1-3)[GlcNAc(b1-4)][GlcNAc(b1-2)Man(a1-6)]Man(b1-4)GlcNAc(b1-4)GlcNAc
# Outline: as §1
# GlcNAc(b1-3)Fuc = biological target: GlcNAc(b1-3)Fuc
# Outline: as §1
# [35] = biological target: GlcNAc(b1-3)Gal(b1-4)GlcNAc(b1-3)Gal(b1-4)GlcNAc(b1-3)Gal(b1-4)GlcNAc(b1-3)Gal(b1-4)GlcNAc(b1-2)Man(a1-3)[GlcNAc(b1-3)Gal(b1-4)GlcNAc(b1-3)Gal(b1-4)GlcNAc(b1-3)Gal(b1-4)GlcNAc(b1-3)Gal(b1-4)GlcNAc(b1-2)Man(a1-6)]Man(b1-4)GlcNAc(b1-4)[Fuc(a1-6)]GlcNAc
# Outline: as §1
# [36] = biological target: GlcNAc(b1-3)[GlcNAc(b1-4)][GlcNAc(b1-6)]GlcNAc
# Outline: as §1
# [37] = biological target: Neu5Ac(a2-3)Gal(b1-3)GlcNAc(b1-2)Man(a1-3)[Neu5Ac(a2-3)Gal(b1-3)GlcNAc(b1-2)Man(a1-6)]Man(b1-4)GlcNAc(b1-4)GlcNAc
# Outline: as §1
# [38] = biological target: Neu5Ac(a2-3)Gal(b1-3)GlcNAc(b1-3)GalNAc
# Outline: as §1
# [39] = biological target: Neu5Ac(a2-3)Gal(b1-4)GlcNAc(b1-2)[Neu5Ac(a2-3)Gal(b1-4)GlcNAc(b1-4)]Man(a1-3)[GlcNAc(b1-4)][Neu5Ac(a2-3)Gal(b1-4)GlcNAc(b1-2)[Neu5Ac(a2-3)Gal(b1-4)GlcNAc(b1-6)]Man(a1-6)]Man(b1-4)GlcNAc(b1-4)GlcNAc
# Outline: as §1
# [40] = biological target: Neu5Ac(a2-3)Gal(b1-4)GlcNAc(b1-3)[Neu5Ac(a2-3)Gal(b1-4)GlcNAc(b1-6)]GalNAc
# Outline: as §1
# [41] = biological target: Neu5Ac(a2-3)Gal(b1-4)GlcNAc(b1-6)[Neu5Ac(a2-3)Gal(b1-3)]GalNAc
# Outline: as §1
# [42] = biological target: Neu5Ac(a2-3)Gal(b1-4)GlcNAc6S
# Outline: as §1
# [43] = biological target: Neu5Ac(a2-6)Gal(b1-4)GlcNAc(b1-2)Man(a1-6)[Man(a1-3)]Man(b1-4)GlcNAc(b1-4)GlcNAc
# Outline: as §1
# [44] = biological target: Neu5Ac(a2-8)Neu5Ac(a2-3)[GalNAc(b1-4)]Gal(b1-4)Glc
# Outline: as §1
binder,measurement,setting,value
B1,glycan array binding signal (z-score),[1],-0.195
same,glycan array binding signal (z-score),[2],-0.054
same,glycan array binding signal (z-score),[3],-0.372
same,glycan array binding signal (z-score),[4],0.855
same,glycan array binding signal (z-score),[5],-0.067
same,glycan array binding signal (z-score),[6],-0.063
same,glycan array binding signal (z-score),[7],4.38
same,glycan array binding signal (z-score),[8],-0.106
same,glycan array binding signal (z-score),[9],-0.23
same,glycan array binding signal (z-score),[10],-0.096
same,glycan array binding signal (z-score),[11],-0.217
same,glycan array binding signal (z-score),[12],-0.324
same,glycan array binding signal (z-score),[13],1.69
same,glycan array binding signal (z-score),[14],5.84
same,glycan array binding signal (z-score),[15],3.54
same,glycan array binding signal (z-score),[16],3.32
same,glycan array binding signal (z-score),[17],4.07
same,glycan array binding signal (z-score),Gal(a1-4)Gal(b1-4)GlcNAc,3.63
same,glycan array binding signal (z-score),[18],8.66
same,glycan array binding signal (z-score),[19],4.55
same,glycan array binding signal (z-score),Gal(b1-3)Gal(b1-4)GlcNAc,-0.077
same,glycan array binding signal (z-score),[20],-0.352
same,glycan array binding signal (z-score),[21],-0.341
same,glycan array binding signal (z-score),[22],0.396
same,glycan array binding signal (z-score),[23],0.803
same,glycan array binding signal (z-score),[24],1.87
same,glycan array binding signal (z-score),[25],0.949
same,glycan array binding signal (z-score),[26],-0.398
same,glycan array binding signal (z-score),Gal(b1-4)GlcNAc(b1-2)Man,-0.334
same,glycan array binding signal (z-score),[27],1.1
same,glycan array binding signal (z-score),[28],3.3
same,glycan array binding signal (z-score),[29],3.18
same,glycan array binding signal (z-score),[30],3.77
same,glycan array binding signal (z-score),Gal6S(b1-4)Glc,-0.407
same,glycan array binding signal (z-score),[31],0.074
same,glycan array binding signal (z-score),GalNAc6S(b1-4)GlcNAc,-0.377
same,glycan array binding signal (z-score),[32],-0.414
same,glycan array binding signal (z-score),[33],-0.356
same,glycan array binding signal (z-score),[34],-0.324
same,glycan array binding signal (z-score),GlcNAc(b1-3)Fuc,-0.323
same,glycan array binding signal (z-score),[35],-0.279
same,glycan array binding signal (z-score),[36],-0.327
same,glycan array binding signal (z-score),[37],-0.382
same,glycan array binding signal (z-score),[38],-0.337
same,glycan array binding signal (z-score),[39],-0.348
same,glycan array binding signal (z-score),[40],-0.248
same,glycan array binding signal (z-score),[41],-0.386
same,glycan array binding signal (z-score),[42],-0.278
same,glycan array binding signal (z-score),[43],-0.418
same,glycan array binding signal (z-score),[44],-0.366
